Where “and” joins values, the source holds several entries; their conditions need not be identical. Identical values can stand only once. Results filed as inconclusive are left out. Where a call stands in place of a potency, no number is given. Calls of active or inactive are those of the source. Calls come from the whole dose curve; as a rule, active = well fitted cell-killing curve with a large enough effect in the repeat runs; inconclusive = weak or mixed curves, or effect the other way; inactive = no such curve, though single readings can be large or run the other way.
Assay: qHTS assay to identify small molecule agonists of the RXR signaling pathway - cell viability counter screen (AID 1159529); note: nearly all actives have a fitted effect of over 50% in size
Settings: RXR-alpha-bla HEK293T viability, CellTiter-Glo, 16 h; series mostly up to 76.8 µM
From the text: National Center for Advancing Translational Sciences [NCATS]
NIH Chemical Genomics Center [NCGC]
U.S. Environmental Protection Agency [EPA]
National Institutes of Environmental Health Sciences [NIEHS]
National Toxicology Program [NTP]
U.S. Food and Drug Administration [FDA]
The Retinoid X receptor (RXR), a nuclear hormone receptor expressed in liver, spleen, placenta, epidermis, central nervous system. These receptors are able to form homo and heterodimers with other nuclear receptors and due to this heterodimerizing ability, RXR functions as master regulators producing diverse physiological effects. Three subtypes of RXR exist; alpha, beta and gamma. Retinoid X receptor alpha (RXR-alpha) has potential roles in metabolic signaling pathways, skin alopecia, dermal cysts, cardiac development, insulin sensitization etc. Therefore screening environmental chemicals on RXR-alpha signaling can be used for the studies focused on such therapeutic applications. For quantification of RXR-alpha ligands signaling, GeneBLAzer RXR alpha-UAS-bla HEK 293T (Life Technologies, Carlsbad, CA) cells containing a beta-lactamase reporter-gene under control of Retinoid X receptor-alpha response element were used to screen Tox21 10K library. The cytotoxicity of the Tox21 compound library against the RXR-alpha HEK 293T cell line was tested in parallel by measuring cell viability using CellTiter-Glo assay (Promega Corporation, Madison, WI) in the same wells.
Tox21 Assay Protocol Summary:
RXR-alpha HEK 293T cells were dispensed at 2,000 cells/6 uL of assay medium containing 2% charcoal-stripped FBS using a Multidrop Combi (ThermoFisher Scientific, Waltham, MA) dispenser. The assay was performed in black wall/clear-bottom 1536-well plates (Greiner Bio-One North America Inc. Monroe, NC). Tetraoctyl ammonium bromide was used as a positive control in the cytotoxicity screen. After the assay plates were incubated at 37 C and 5% CO2 for 5 hr, 23 nL of compounds dissolved in DMSO, positive control or DMSO only were transferred to the assay plate by a Pintool station (Kalypsys, San Diego, CA). The assay plates were incubated at 37 C and 5% CO2 for 16 hr. One uL of LiveBLAzer B/G FRET substrate (Life Technologies) was added using a Flying Reagent Dispenser (FRD) (Aurora Discovery, San Diego, CA) and the plates were incubated at room temperature for 2 hr. Fluorescence intensity (405 nm excitation, 460/530 nm emission) was measured using an Envision plate reader (PerkinElmer, Shelton, CT). For cytotoxicity, 4 uL/well of CellTiter-Glo reagent was added into the assay plates using an FRD. After 30 min incubation at room temperature, the luminescence intensity was measured using a ViewLux plate reader (PerkinElmer).
Potency is the fitted concentration of half-maximal effect.

Row | Compound | Potency
1 | CCOCCOC(C)=O | inactive
2 | CCc1nn(C)c(C(=O)NCc2ccc(C(C)(C)C)cc2)c1Cl | 43.6 µM (active)
3 | O=[N+]([O-])O.O=[N+]([O-])O.[Cd] | 43.6 µM (active)
4 | Oc1c(Cl)c(Cl)cc(Cl)c1Cl | 7.55 µM (active)
5 | O=c1[nH]c2ccccc2n1C1CCN(CCCC(c2ccc(F)cc2)c2ccc(F)cc2)CC1 | 21.9 µM (active) and 23.9 µM (active)
6 | c1ccc(OCC2CO2)cc1 (stereo not given) | inactive
7 | NNC(=O)c1ccccc1 | inactive
8 | O=C(CCCN1CCC2(CC1)C(=O)NCN2c1ccccc1)c1ccc(F)cc1 | inactive
9 | C[C@]12CC[C@@H]3c4ccc(OC(=O)N(CCCl)CCCl)cc4CC[C@H]3[C@@H]1CC[C@@H]2O | inactive
10 | N#CCCO | inactive
11 | CN(C)C1CSSSC1 | inactive
12 | CC(c1ccc(O)cc1)c1ccc(O)cc1 | inactive
13 | Nc1c(Oc2ccccc2)cc(O)c2c1C(=O)c1ccccc1C2=O | inactive
14 | CCOC(=O)C1(c2ccccc2)CCN(CCC(C#N)(c2ccccc2)c2ccccc2)CC1 | inactive
15 | S=C(SSC(=S)N1CCCCC1)N1CCCCC1 | 0.12 µM (active)
16 | CC1(C)[C@H](C(=O)O[C@H](C#N)c2cccc(Oc3ccccc3)c2)[C@@H]1/C=C(\Cl)C(F)(F)F | inactive
17 | CC(C)CCCCCOC(=O)c1ccccc1C(=O)OCCCCCC(C)C | inactive
18 | CCC[CH2][Sn]([CH2]CCC)([CH2]CCC)[O]C(=O)c1ccccc1 | 1.23 µM (active)
19 | CCOP(=S)(OCC)SCS(=O)(=O)C(C)(C)C | inactive
20 | COP(=O)(OC)SCn1c(=O)oc2cc(Cl)cnc21 | inactive

Row | Compound | Potency
21 | C[C@H]1O[C@@H](O[C@H]2[C@@H](O)C[C@H](O[C@H]3[C@@H](O)C[C@H](O[C@H]4CC[C@@]5(C)[C@H](CC[C@@H]6[C@@H]5CC[C@]5(C)[C@@H](C7=CC(=O)OC7)CC[C@]65O)C4)O[C@@H]3C)O[C@@H]2C)C[C@H](O)[C@@H]1O | 0.0621 µM (active)
22 | CC(=[OH+])/C=C(/C)[O-].CC(=[OH+])/C=C(\C)[O-].CC(=[OH+])/C=C(\C)[O-].[Al] | inactive
23 | CC[C@H](C)[C@H]1O[C@]2(C=C[C@@H]1C)C[C@@H]1C[C@@H](C/C=C(\C)[C@@H](O[C@H]3C[C@H](OC)[C@@H](O[C@H]4C[C@H](OC)[C@@H](O)[C@H](C)O4)[C@H](C)O3)[C@@H](C)/C=C/C=C3\CO[C@@H]4[C@H](O)C(C)=C[C@@H](C(=O)O1)[C@]34O)O2 | 16.3 µM (active)
24 | CC(C)[C@H](C(=O)O[C@H](C#N)c1cccc(Oc2ccccc2)c1)c1ccc(Cl)cc1 | inactive
25 | Cc1ccc(OP(=O)(Oc2ccccc2)Oc2ccccc2)cc1 | inactive
26 | CCCCCCCCCCCCCN1CC(C)OC(C)C1 (stereo not given) | inactive
27 | CCCCOP(=O)(CCCC)OCCCC | inactive
28 | CN(C)C(=S)S | 1.22 µM (active) and 43.6 µM (active)
29 | O=[N+]([O-])c1cc(C(F)(F)F)c(Cl)c([N+](=O)[O-])c1Cl | 17.4 µM (active)
30 | CCCCCCCCCCCCCCCCCCn1cc[n+](C)c1 | 10.9 µM (active)
31 | Cc1ccc(CCl)cc1 | inactive
32 | CC(C)[C@H](C(=O)OC(C#N)c1cccc(Oc2ccccc2)c1)c1ccc(OC(F)F)cc1 (stereo not given in full) | inactive
33 | ClC1=C(Cl)[C@]2(Cl)[C@@H]3[C@@H](Cl)[C@@H](Cl)C[C@@H]3[C@@]1(Cl)C2(Cl)Cl | inactive
34 | C[C@]12Cc3nonc3C[C@@H]1CC[C@@H]1[C@@H]2CC[C@@]2(C)[C@H]1CC[C@]2(C)O | 21.3 µM (active)
35 | CCc1cc(C)cc(CC)c1-c1c(OC(=O)C(C)(C)C)n2n(c1=O)CCOCC2 | inactive
36 | NC(=O)CCl | inactive
37 | [Cd+2].[Cl-].[Cl-] | 17.5 µM (active) and 24.5 µM (active)
38 | Cc1cc(SCc2sc(-c3ccc(C(F)(F)F)c(F)c3)nc2C)ccc1OCC(=O)O | 19.5 µM (active)
39 | SCc1ccco1 | inactive
40 | C=CC(=O)OCCCCOC(=O)C=C | inactive
